Where “and” joins values, the source holds several entries; their conditions need not be identical. Equal values may be shown once. Where a structure was tested more than once in an assay, its records may differ in their call. Calls of active or inactive are those of the source. The calls were made as follows: active = hit-call score of the fitted dose curve at least 0.9, where 1 is the maximum; inactive = score below 0.9.

Our source for the outcome and AC50 values is PubChem BioAssay (EPA / NIEHS).

Read-out in the first test: CD90, THY1 (gene 7070)
The experiment in a line: BSK_BF4T_CD90: BioMAP Diversity Plus: BF4T Assay for CD90 Biomarker Activity (AID 2284262). Particulars: primary human bronchial epithelial cells with fibroblasts. The procedure, abridged: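 CD90 levels by ELISA after 24 h treatment of human bronchial epithelial cell/dermal fibroblast cultures, analysed versus DMSO. Overt cytotoxicity checked in parallel cultures by sulforhodamine B staining.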
Take `NC(=O)C(F)(F)C(F)(F)F`: the result was inactive.
As to `OCC(F)(F)OC(F)(F)C(F)(F)OC(F)(F)CO`, the outcome was inactive.
On the same count and under the same terms, the same measure for `O=C(O)C(F)(F)OC(F)(F)C(F)(F)OC(F)(F)C(=O)O`: “inactive”; for `FC(F)(F)C(F)(C(F)(F)F)C(F)(F)C(F)(F)CC1CO1` (stereo unspecified): “inactive”.
Turning to `O=C(O)C(F)(F)OC(F)(F)C(F)(F)OC(F)(F)F`, the result was inactive.
Same read-out and setting: then `C=CC(=O)OCC(F)(F)C(F)F`, with “inactive”; and `O=S(=O)(F)C(F)(F)C(F)(F)C(F)(F)C(F)(F)C(F)(F)C(F)(F)C(F)(F)C(F)(F)F`, with “inactive”; and `O=C(O)C(F)(OC(F)(F)C(F)(F)C(F)(F)F)C(F)(F)F` (stereo unspecified), with “inactive”.
The same measure, in the same setting: then `O=C(O)C(F)(F)C(F)(F)C(=O)O`, with “inactive”.
Same read-out and setting: the same measure for `O=C(O)C=CC(F)(C(F)(F)F)C(F)(F)F`: “inactive”; for `COC(=O)C(F)(F)C(F)(F)OC(F)(C(F)(F)F)C(F)(F)OC(F)=C(F)F` (stereo unspecified): “inactive”.
In the case of `OCC(F)(F)OC(F)(F)C(F)(F)OC(F)(F)C(F)(F)OC(F)(F)F`, the outcome was inactive.
Same read-out and setting: then `OCC(F)(F)OC(F)(F)C(F)(F)OC(F)(F)C(F)(F)OC(F)(F)CO`, with “inactive”; and `CC(O)C(F)(F)C(F)(F)F` (stereo unspecified), with “inactive”.

Read-out in another test: Interleukin-1 alpha (IL1a), IL1A (gene 3552)
Description: BSK_BF4T_IL1a: BioMAP Diversity Plus: BF4T Assay for Interleukin-1 alpha (IL1a) Biomarker Activity (AID 2284264). Particulars: primary human bronchial epithelial cells with fibroblasts. The procedure, abridged:
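ELISA read-out of IL-1α from bronchial epithelial cell/dermal fibroblast co-cultures 24 h after compound addition. Increases scored against DMSO negative control. Cytotoxicity monitored by sulforhodamine B staining of parallel cultures.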
In the case of `NC(=O)C(F)(F)C(F)(F)F`, the result was inactive.
The same measure, in the same setting: the same measure for `OCC(F)(F)OC(F)(F)C(F)(F)OC(F)(F)CO`: “inactive”.
Regarding `O=C(O)C(F)(F)OC(F)(F)C(F)(F)OC(F)(F)C(=O)O`, the result was inactive.
Same read-out and setting: then `FC(F)(F)C(F)(C(F)(F)F)C(F)(F)C(F)(F)CC1CO1` (stereo unspecified), with “inactive”; and `O=C(O)C(F)(F)OC(F)(F)C(F)(F)OC(F)(F)F`, with “inactive”.
`C=CC(=O)OCC(F)(F)C(F)F`: the outcome was inactive.
On the same count and under the same terms, the same measure for `O=S(=O)(F)C(F)(F)C(F)(F)C(F)(F)C(F)(F)C(F)(F)C(F)(F)C(F)(F)C(F)(F)F`: “inactive”; for `O=C(O)C(F)(OC(F)(F)C(F)(F)C(F)(F)F)C(F)(F)F` (stereo unspecified): “inactive”.
In the case of `O=C(O)C(F)(F)C(F)(F)C(=O)O`, the result was inactive.
For the compound `O=C(O)C=CC(F)(C(F)(F)F)C(F)(F)F`, the result was inactive.
On the same count and under the same terms, the same measure for `COC(=O)C(F)(F)C(F)(F)OC(F)(C(F)(F)F)C(F)(F)OC(F)=C(F)F` (stereo unspecified): “inactive”; for `OCC(F)(F)OC(F)(F)C(F)(F)OC(F)(F)C(F)(F)OC(F)(F)F`: “inactive”.
As to `OCC(F)(F)OC(F)(F)C(F)(F)OC(F)(F)C(F)(F)OC(F)(F)CO`, the result was inactive.
Still for that read-out and setting: then `CC(O)C(F)(F)C(F)(F)F` (stereo unspecified), with “inactive”.

Read-out in a further test: KRT18 (gene 3875)
Description: BSK_BF4T_Keratin818: BioMAP Diversity Plus: BF4T Assay for Keratin 818 Biomarker Activity (AID 2284266). Particulars: primary human bronchial epithelial cells with fibroblasts. In outline: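 Keratin 8/18 levels quantified by ELISA after 24 h chemical treatment of bronchial epithelial cell/dermal fibroblast co-cultures, fitted in positive direction relative to DMSO. Parallel SRB staining tracks overt cytotoxicity.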
Regarding `NC(=O)C(F)(F)C(F)(F)F`, the result was inactive.
As to `OCC(F)(F)OC(F)(F)C(F)(F)OC(F)(F)CO`, the outcome was inactive.
In the case of `O=C(O)C(F)(F)OC(F)(F)C(F)(F)OC(F)(F)C(=O)O`, the outcome was inactive.
Same read-out and setting: the same measure for `FC(F)(F)C(F)(C(F)(F)F)C(F)(F)C(F)(F)CC1CO1` (stereo unspecified): “inactive”; for `O=C(O)C(F)(F)OC(F)(F)C(F)(F)OC(F)(F)F`: “inactive”; for `C=CC(=O)OCC(F)(F)C(F)F`: “inactive”.
With `O=S(=O)(F)C(F)(F)C(F)(F)C(F)(F)C(F)(F)C(F)(F)C(F)(F)C(F)(F)C(F)(F)F`, the result was inactive.
`O=C(O)C(F)(OC(F)(F)C(F)(F)C(F)(F)F)C(F)(F)F` (stereo unspecified): the outcome was inactive.
On to `O=C(O)C(F)(F)C(F)(F)C(=O)O`, for which the result was inactive.
In the case of `O=C(O)C=CC(F)(C(F)(F)F)C(F)(F)F`, the result was inactive.
Still for that read-out and setting: the same measure for `COC(=O)C(F)(F)C(F)(F)OC(F)(C(F)(F)F)C(F)(F)OC(F)=C(F)F` (stereo unspecified): “inactive”; for `OCC(F)(F)OC(F)(F)C(F)(F)OC(F)(F)C(F)(F)OC(F)(F)F`: “inactive”.
The same measure, in the same setting: the same measure for `OCC(F)(F)OC(F)(F)C(F)(F)OC(F)(F)C(F)(F)OC(F)(F)CO`: “inactive”; for `CC(O)C(F)(F)C(F)(F)F` (stereo unspecified): “inactive”.

Read-out in a further test: Matrix Metallopeptidase 1 (MMP1), MMP1 (gene 4312)
The experiment in a line: BSK_MyoF_MMP1: BioMAP Diversity Plus: MyoF Assay for Matrix Metallopeptidase 1 (MMP1) Biomarker Activity (AID 2284268). Conditions: primary human lung fibroblasts. The procedure, abridged: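 Lung fibroblast cultures were dosed with test chemicals and, after 24 h, MMP1 levels were measured by ELISA; responses were referenced to DMSO and analysed for increases.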
Turning to `NC(=O)C(F)(F)C(F)(F)F`, the result was inactive.
In the case of `Cc1ccc2c(c1N)C(=O)c1ccccc1C2=O`, the outcome was inactive.
As to `CC(C)Nc1ccc(Nc2ccccc2)cc1`, the outcome was inactive.
For the compound `N#Cc1cc([N+](=O)[O-])ccc1N`, the result was inactive.
Same read-out and setting: the same measure for `OCC(F)(F)OC(F)(F)C(F)(F)OC(F)(F)CO`: “inactive”.
In the case of `O=C(O)C(F)(F)OC(F)(F)C(F)(F)OC(F)(F)C(=O)O`, the outcome was inactive.
In the case of `FC(F)(F)C(F)(C(F)(F)F)C(F)(F)C(F)(F)CC1CO1` (stereo unspecified), the result was inactive.
The same measure, in the same setting: the same measure for `O=C(O)C(F)(F)OC(F)(F)C(F)(F)OC(F)(F)F`: “inactive”.
In the case of `C=CC(=O)OCC(F)(F)C(F)F`, the AC50 was 44 µM (active) and the outcome was inactive.
As for `O=S(=O)(F)C(F)(F)C(F)(F)C(F)(F)C(F)(F)C(F)(F)C(F)(F)C(F)(F)C(F)(F)F`, the result was inactive.
As to `O=c1ssc(Cl)c1Cl`, the AC50 was 20 µM (active).
Take `O=C(O)C(F)(OC(F)(F)C(F)(F)C(F)(F)F)C(F)(F)F` (stereo unspecified): the result was inactive.
For `N#Cc1c(-c2ccc(Cl)cc2)[nH]c(C(F)(F)F)c1Br`, the result was inactive.
Same read-out and setting: then `CCOP(=S)(S)OCC`, with “inactive”.
`Cc1c([N+](=O)[O-])cc2c(c1[N+](=O)[O-])C(C)(C)CC2(C)C`: the AC50 is 4.01 µM (active).
As to `CCOP(=S)(OCC)SCSc1ccc(Cl)cc1`, the AC50 was 30.1 µM (active).
Regarding `O=C(O)C(F)(F)C(F)(F)C(=O)O`, the result was inactive.
`O=C(O)C=CC(F)(C(F)(F)F)C(F)(F)F`: the result was inactive.
Regarding `ClC(Cl)=C(c1ccc(Cl)cc1)c1ccccc1Cl`, the AC50 was 9.59 µM (active).
`C=CC(=O)OCC(CC)(COC(=O)C=C)COC(=O)C=C`: the AC50 is 3.88 µM (active).
For the compound `COC(=O)C(F)(F)C(F)(F)OC(F)(C(F)(F)F)C(F)(F)OC(F)=C(F)F` (stereo unspecified), the result was inactive.
Take `O=S1(=O)OCC2C(CO1)C1(Cl)C(Cl)=C(Cl)C2(Cl)C1(Cl)Cl` (stereo unspecified): the result was inactive.
On to `CCOP(=S)(OCC)SCS(=O)(=O)CC`, for which the result was inactive.
The same measure, in the same setting: the same measure for `CC(Cl)CN(C)C` (stereo unspecified): “inactive”; for `CCOP(=S)(NC(C)C)Oc1ccccc1C(=O)OC(C)C` (stereo unspecified): “inactive”.
Take `CCOP(=S)(OCC)SCn1nnc2ccccc2c1=O`: the result was inactive.
Take `O=P(OCC(Br)CBr)(OCC(Br)CBr)OCC(Br)CBr` (stereo unspecified): the AC50 was 25.9 µM (active).
As for `c1ccc2c(c1)sc1ccccc12`, the outcome was inactive.
On to `OCC(F)(F)OC(F)(F)C(F)(F)OC(F)(F)C(F)(F)OC(F)(F)F`, for which the concentration at half-maximal activity (AC50) is 19.9 µM (active) and 18.3 µM (active).
Turning to `Nc1ccc([N+](=O)[O-])cc1Cl`, the result was inactive.
Turning to `CCCCC(CC)COC(=O)c1c(Br)c(Br)c(Br)c(Br)c1C(=O)OCC(CC)CCCC` (stereo unspecified), the outcome was inactive.
As for `CC(C)(C)c1ccccc1OP(=O)(Oc1ccccc1)Oc1ccccc1`, the half-maximal activity concentration (AC50) is 5.26 µM (active).
In the case of `OCC(F)(F)OC(F)(F)C(F)(F)OC(F)(F)C(F)(F)OC(F)(F)CO`, the result was inactive.
Same read-out and setting: the same measure for `CCCCOCCOP(=O)(OCCOCCCC)OCCOCCCC`: “inactive”; for `CC(O)C(F)(F)C(F)(F)F` (stereo unspecified): “inactive”.
With `CCCCC(CC)COP(=O)(Oc1ccccc1)Oc1ccccc1` (stereo unspecified), the AC50 was 5.32 µM (active).
With `COP(=O)(O)OC`, the outcome was inactive.
Regarding `COP(N)(=S)OC`, the result was inactive.

Broadly, the AC50 is the midpoint of the concentration-response curve, whichever way the signal moves.
